From PubChem BioAssay AID602405 (Broad Institute, 2012)
In all, about 360,000 compounds went through this assay and about 350 (0.097%) were called active. Cut-off read from the data, not from the text of the source: active = inhibition above about 16% (passing the limit was not always enough); inconclusive = no clear call, values can overlap the other calls; inactive = below that. This excerpt belongs to a sample that is enriched for actives.

test system: UDP-N-acetylbacillosamine N-acetyltransferase PglD (Campylobacter jejuni); assay: C. jejuni PglD acetyltransferase inhibitors, primary screen, biochemical, DTNB colorimetric, single point (AID 602405); settings: purified PglD enzyme, DTNB colorimetric CoA detection; at 12.5 µM; stronger effect = higher value

inhibition, inactive:
CN(C)C(=O)c1cccc(-c2ccc3c(c2)[C@@H]2[C@@H](CCN2Cc2nccs2)[C@@H](CO)N3)c1 0.288%, COc1ccc(NC(=O)CN(C)C(=O)c2ccc(COc3ccccc3)o2)cc1 -2.65%, COc1ccc(CN(C)C[C@@H]2OCCCC[C@H](C)Oc3ccc(NS(C)(=O)=O)cc3C(=O)N([C@@H](C)CO)C[C@H]2C)cc1 -1.59%, CO[C@H]1CN(C)C(=O)c2ccc(NC(=O)c3cnccn3)cc2OC[C@@H](C)N(C(C)=O)C[C@H]1C -1.18%, O=C([C@H]1[C@H](CO)[C@H]2Cn3c(cccc3=O)[C@@H]1N2Cc1cocn1)N1CCCCC1 -0.522%, COc1ccc(S(=O)(=O)N(C)C[C@H]2OCCCC[C@H](C)Oc3ccc(NC(=O)Nc4ccc(F)cc4)cc3C(=O)N([C@@H](C)CO)C[C@H]2C)cc1 -0.001%, COCC#Cc1cnc2c(c1)C(=O)N([C@@H](C)CO)C[C@@H](C)[C@H](CN(C)C(=O)C1CCOCC1)O2 4.25%, Cc1noc(C)c1NC(=O)N(C)C[C@H]1OCCCC[C@H](C)Oc2ccc(NC(=O)Nc3ccc4c(c3)OCO4)cc2C(=O)N([C@H](C)CO)C[C@@H]1C 3.46%, CCCN1C[C@H](C)[C@@H](OC)CN(C)C(=O)c2ccc(NC(=O)C3CCOCC3)cc2OC[C@H]1C 0.0955%, Cc1noc(C)c1NC(=O)Nc1ccc2c(c1)C(=O)N([C@@H](C)CO)C[C@H](C)[C@H](CN(C)Cc1ccc(C(=O)O)cc1)OCCCC[C@@H](C)O2 0.986%, COc1ccc(CNC(=O)C2CCN(C(=O)c3ccccc3)CC2)cc1 -3.01%, Cc1noc(C)c1S(=O)(=O)Nc1ccc2c(c1)C(=O)N([C@@H](C)CO)C[C@@H](C)[C@H](CN(C)Cc1ccc(-c3ccccc3)cc1)O2 -0.726%, CC(C)CC#Cc1ccc2c(c1)O[C@H](CN(C)C(=O)CC1CC1)[C@@H](C)CN([C@@H](C)CO)S2(=O)=O 0.792%, C[C@@H]1CN([C@H](C)CO)C(=O)c2cc(C#Cc3ccccn3)cnc2O[C@H]1CN(C)CC1CCOCC1 14.4%, C[C@@H]1CN([C@H](C)CO)C(=O)Cc2cc(NS(=O)(=O)c3cccs3)ccc2O[C@H]1CN(C)C(=O)Nc1ccc2c(c1)OCO2 2.77%, C[C@H]1CCCCO[C@H](CN(C)C(=O)CCC(F)(F)F)[C@@H](C)CN([C@@H](C)CO)C(=O)c2cc(NC(=O)Nc3ccc4c(c3)OCO4)ccc2O1 0.932%, C[C@H]1CN([C@@H](C)CO)C(=O)c2cccc(NC(=O)Nc3cccc4ccccc34)c2O[C@@H]1CN(C)C(=O)NC1CCCCC1 0.764%, CCOc1ccc(OCc2ccc(C(=O)Nc3cccc(C)n3)o2)cc1 1.24%, CC=Cc1ccc2n(c1=O)C[C@H]1[C@H](CO)[C@@H](C(=O)NCc3ccncc3)N(Cc3cncnc3)[C@@H]21 (mixture of isomers) -1.52%, CCCNC(=O)N(C)C[C@H]1Oc2ncc(-c3cccc(C#N)c3)cc2C(=O)N([C@@H](C)CO)C[C@H]1C 0.216%, C[C@H]1CCCCO[C@H](CN(C)CC2CC2)[C@@H](C)CN([C@@H](C)CO)C(=O)c2cc(NS(C)(=O)=O)ccc2O1 32%, Cc1ccc(S(=O)(=O)N(C)C[C@H]2Oc3c(NC(=O)c4ccc(-c5nccs5)cc4)cccc3C(=O)N([C@H](C)CO)C[C@H]2C)cc1 -3.77%, C[C@H]1CN([C@@H](C)CO)C(=O)c2cccc(NC(=O)Nc3ccccc3)c2O[C@H]1CN(C)S(=O)(=O)c1ccc(Cl)cc1 1.05%, C[C@H](CO)N1C[C@H](C)[C@H](CN(C)C(=O)Nc2ccc(C(F)(F)F)cc2)Oc2ccc(N(C)C)cc2CC1=O 1.24%, N#C[C@H]1[C@@H](c2ccc(-c3ccccc3F)cc2)[C@H](CO)N1C(=O)c1ccccn1 -0.127%, CCC(=O)Nc1ccc2c(c1)C(=O)N(C)C[C@@H](OC)[C@H](C)CN(Cc1ccccc1C(=O)O)[C@@H](C)CO2 1.3%, C=CCOC(=O)C1=C(C)NC(C)=C(C(=O)OCC=C)C1c1cccs1 -1.12%, C/C=C/c1ccc2c(c1)O[C@@H](CN(C)C(=O)C1CCOCC1)[C@H](C)CN([C@H](C)CO)S2(=O)=O -2.4%, C[C@@H]1CN([C@@H](C)CO)C(=O)c2cc(NC(=O)CCCN(C)C)ccc2O[C@@H](C)CCCCO[C@H]1CN(C)Cc1ccc2c(c1)OCO2 -1.38%, CCCNC(=O)N1C[C@@H](O)COC[C@@H]2O[C@@H](CC(=O)O)CC[C@H]21 -1.59%, C[C@H]1CN([C@@H](C)CO)C(=O)c2cc(-c3cccc(F)c3)cnc2O[C@@H]1CN(C)Cc1cncnc1 4.73%, Cc1ccc(C(=O)N/C(=C/c2cccnc2)C(=O)O)cc1 -2.85%, CO[C@@H]1CN(C)C(=O)c2ccc(NC(=O)C3CCCCC3)cc2OC[C@@H](C)N(Cc2nccs2)C[C@@H]1C 1.22%, C[C@@H]1CN([C@H](C)CO)S(=O)(=O)c2ccc(-c3cccc(C#N)c3)cc2O[C@@H]1CN(C)C(=O)Nc1ccccc1F -1.07%, COc1ccc(NC(=O)Nc2cccc3c2O[C@H](CN(C)S(=O)(=O)c2ccc(F)cc2)[C@H](C)CN([C@H](C)CO)C3=O)cc1 2.54%, Cc1ccc(S(=O)(=O)Nc2ccc3c(c2)C(=O)N([C@H](C)CO)C[C@H](C)[C@@H](CN(C)C(=O)NC(C)C)OCCCC[C@@H](C)O3)cc1 -2.85%, Cc1noc(C)c1NC(=O)Nc1ccc2c(c1)CC(=O)N([C@H](C)CO)C[C@H](C)[C@H](CN(C)C(=O)NC(C)C)O2 2.55%, O=C(C[C@H]1CC[C@H](NC(=O)Nc2ccc(C(F)(F)F)cc2)[C@H](CO)O1)NCCN1CCCC1 -2.91%, COc1ccccc1-c1cnc2c(c1)C(=O)N([C@@H](C)CO)C[C@@H](C)[C@H](CN(C)Cc1cccnc1)O2 1.03%, Cc1noc(C)c1NC(=O)N(C)C[C@H]1Oc2c(NS(=O)(=O)c3cccs3)cccc2C(=O)N([C@@H](C)CO)C[C@@H]1C 0.536%, CO[C@@H]1CN(C)C(=O)c2cc(NC(=O)NC3CCCCC3)ccc2OC[C@H](C)N(CC2CCOCC2)C[C@H]1C -1.39%, COc1ccc(S(=O)(=O)Nc2ccc3c(c2)C(=O)N([C@H](C)CO)C[C@@H](C)[C@H](CN(C)S(=O)(=O)c2ccc(C)cc2)O3)cc1 4.85%, COc1ccc(S(=O)(=O)NC(C)C(=O)N2CCCCCC2)cc1 (stereo not given) 2.86%, Cc1ccccc1-c1ccc2c(c1)O[C@H](CN(C)C)[C@H](C)CN([C@@H](C)CO)S2(=O)=O 4.9%, CC(C)NC(=O)Nc1ccc2c(c1)C(=O)N([C@H](C)CO)C[C@@H](C)[C@@H](CN(C)S(=O)(=O)c1ccc(Cl)cc1)OCCCC[C@H](C)O2 1.05%, C[C@@H]1CCCCO[C@H](CN(C)C(=O)C2CCCCC2)[C@@H](C)CN([C@@H](C)CO)C(=O)c2cc(NC(=O)Nc3ccccc3)ccc2O1 -3.55%, Cc1ccc(S(=O)(=O)NCC[C@H]2CC[C@H](NC(=O)c3ccccn3)[C@@H](CO)O2)cc1 1.02%, C[C@H]1CN([C@@H](C)CO)C(=O)c2cc(/C=C/c3ccccc3)cnc2O[C@@H]1CN(C)C(=O)NC1CCCCC1 4.19%, OC[C@@H]1Nc2ccc(-c3ccc(F)cc3)cc2[C@@H]2[C@H]1CCN2Cc1ccc(F)cc1 0.0285%, CO[C@@H]1CN(C)C(=O)c2cc(NC(=O)C3CC3)ccc2OC[C@H](C)N(Cc2ccc(F)cc2)C[C@@H]1C -0.858%, Cc1noc(C)c1NC(=O)Nc1ccc2c(c1)C(=O)N([C@H](C)CO)C[C@H](C)[C@H](CN(C)C(=O)C1CCCCC1)OCCCC[C@@H](C)O2 0.321%, CN1C(=O)c2cc(NC(=O)C3CC3)ccc2OC[C@@H]2O[C@H](CC(=O)NCC3CCCCC3)CC[C@@H]21 0.676%, CC(C)CCNC(=O)c1[nH]c(C(F)(F)F)nc1-c1ccccc1 -5.32%, Cc1noc(C)c1S(=O)(=O)N(C)C[C@H]1Oc2ccc(NC(=O)Cc3ccccc3)cc2CC(=O)N([C@@H](C)CO)C[C@H]1C 2.8%, O=C(COc1ccc(Br)cc1)OCC(=O)c1ccc[nH]1 0.716%, C[C@H](O)C#Cc1ccc2c(c1)O[C@@H](CN(C)C(=O)C1CCCCC1)[C@H](C)CN([C@@H](C)CO)S2(=O)=O -1%, CC(C)C(=O)Nc1ccc2c(c1)C(=O)N(C)[C@@H]1CC[C@@H](CC(=O)NCCc3ccccc3)O[C@H]1CO2 -3.51%, COCC#Cc1ccc2c(c1)O[C@@H](CN(C)C(C)=O)[C@H](C)CN([C@H](C)CO)S2(=O)=O 2.69%, CCC(=O)Nc1ccc2c(c1)C(=O)N(C)[C@@H]1CC[C@@H](CC(=O)N[C@@H](C)c3ccccc3)O[C@@H]1CO2 2.31%, CCCN1C[C@@H](C)[C@@H](OC)CN(C)C(=O)c2ccc(NS(C)(=O)=O)cc2OC[C@@H]1C 0.769%, C[C@H](CO)N1C[C@H](C)[C@H](CN(C)S(=O)(=O)c2ccccc2)Oc2cc(Br)ccc2S1(=O)=O -0.169%, CNC(=O)C[C@H]1CC[C@H]2[C@H](COc3ccc(NC(=O)Nc4cccc(C)c4)cc3C(=O)N2C)O1 -0.336%

inhibition, active:
CCCCC(=O)Nc1ccc(C(=O)NCCCn2ccnc2)cc1 20.6%, Cc1ccc(S(=O)(=O)N2CCC(C(=O)NCC3CCCO3)CC2)cc1 (stereo not given) 34.1%, Cc1ccc(C2=C/C(=C\c3cccnc3)C(=O)O2)cc1 49.3%, CC(C)(C)c1ccc(CN2C(=O)c3ccccc3S2(=O)=O)cc1 41.7%, C=CCOC(=O)C1=C(C)NC(SCC(=O)OCC)=C(C#N)C1c1ccc(C)cc1 (stereo not given) 25.9%, Cc1ccc(NC(=O)CNCc2ccccn2)cc1S(=O)(=O)N(C)C 20.4%, CSc1ccc(S(=O)(=O)NCc2ccc(Cl)cc2)cc1 26.5%
